Most compounds without a hit are left out; they make up all but 11% or so of the library.
JMJD2A Tudor inh: blocks the human JMJD2A Tudor domain. O75164. AlphaScreen JMJD2A-Tudor / H3K4me3 peptide binding. Potency, µM (titrated, usually from 114 µM), usual class: inhibitors. 390,000 compounds, 4.4% hits. AID 504339; note: nearly all actives have a fitted effect of over 50% in size
G9a inh: inhibitors of human histone lysine methyltransferase G9a | G9a H3K9 monomethylation, AlphaScreen, 2 h | Potency, µM (titrated, usually from 102 µM), usual class: inhibitors | 350,000 compounds, 8.8% hits | AID 504332; note: nearly all actives have a fitted effect of over 75% in size
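AlphaScreen read-out: biotin-H3K9 peptide (500 nM) methylation by 20 nM enzyme with 20 uM SAM, 2 h at room temperature after 15 min compound preincubation; anti-monomethyl H3K9 antibody plus donor/acceptor beads, 10 min dark.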
HP1b binding inh: blocks HP1-beta chromodomain binding to methylated histone tails; P83916; 390,000 compounds, 0.56% hits; AlphaScreen HP1-beta / biotin-H3K9me3 peptide binding; Potency, µM (titrated, usually from 114 µM), actives largely listed as inhibitors; AID 540317; note: nearly all actives have a fitted effect of over 70% in size
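Compound inhibition of the preformed complex between 50 nM HP1-beta and 50 nM biotinylated H3K9me3 peptide was read by AlphaScreen. Buffer was PBS pH 7.4 with 0.01% Tween-20. Incubations ran 30 min at room temperature, with 10 ug/mL donor/acceptor beads.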
PLK1 PBD block: inhibitors of human PLK1 polo-box domain binding; AID 720504; P53350; Plk1 PBD binding of FITC phosphopeptide, fluorescence polarization; 360,000 compounds, 2.8% hits; Potency, µM, usual class: inhibitors; note: series mostly up to about 57 µM; nearly all actives have a fitted effect of over 65% in size
VDR inh: blocks the human vitamin D receptor | P11473 | VDR-SRC2-3 peptide fluorescence polarization, 2 h | Potency, µM, actives largely listed as inhibitors | 400,000 compounds, 0.93% hits | AID 504847
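Fluorescence polarization assay of small-molecule disruption of VDR binding to coregulator peptide SRC2-3. Compounds and controls pin-transferred, then read after 2 h incubation at ambient room temperature.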
BAZ2B inh: inhibitors of human BAZ2B bromodomain; Q9UIF8; AlphaScreen BAZ2B-H3K14Ac peptide displacement; Potency, µM (doses to about 114 µM), actives largely listed as inhibitors; 360,000 compounds, 4.4% hits; AID 504333; note: nearly all actives have a fitted effect of over 60% in size
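In this displacement format the biotinylated H3(5-23) peptide acetylated at Lys14 serves as ligand at 50 nM, with BAZ2B at 50 nM in PBS pH 7.4 containing 0.01% Tween-20. Donor and acceptor beads are 10 ug/mL final.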
Large screens that a line does not name were inactive. Calls come from the whole dose curve; as a rule, active = well fitted curve in the direction sought with a large enough effect; inconclusive = small, poorly fitted or top-dose-only effect, or another doubt; inactive = no such curve, though single readings can be large; an effect the other way counts as inactive or inconclusive.

Cc1ccc(S(=O)(=O)CC(=O)N2CCN(c3nc4c(F)cccc4s3)CC2)cc1	none (no result: PLK1 PBD block)
COc1cc(C(=O)NCC(c2ccco2)N2CCc3ccccc32)cc(OC)c1OC (stereo not drawn)	JMJD2A Tudor inh inconclusive, G9a inh 50µM, BAZ2B inh 79µM
C=COCCNC(=S)N1CCOCCOCCN(C(=S)NCCOC=C)CCOCC1	none
CCCCCNC(=O)c1cn(CC)c2cc(N3CCN(C)CC3)c(F)cc2c1=O	none
O=C(NCc1ccncc1)c1ccc(Oc2ccccc2)cc1	JMJD2A Tudor inh 13µM, PLK1 PBD block 11µM
COC(=O)c1ccccc1NC(=O)CC(NCc1ccccc1)C(=O)O (stereo not drawn)	JMJD2A Tudor inh 28µM (no result: G9a inh, BAZ2B inh)
CCCCN(C)S(=O)(=O)c1ccc(C(=O)Nc2nnc(C3=COCCO3)o2)cc1	JMJD2A Tudor inh inconclusive, G9a inh inconclusive (no result: BAZ2B inh)
Cc1cc(C)c(Nc2n[nH]c(=S)s2)cc1C	PLK1 PBD block 27µM (no result: JMJD2A Tudor inh, G9a inh, HP1b binding inh, VDR inh, BAZ2B inh)
COc1ccc(S(=O)(=O)N2CCN(CC(=O)Nc3ccc(C)c(F)c3)CC2)cc1	G9a inh 45µM
CSc1nc(NCCOCCO)c2sc3nc(-c4ccco4)c4c(c3c2n1)CCC4	G9a inh 16µM, BAZ2B inh 45µM
Cc1ccc(NC(=S)N(CCCN2CCCC(C)C2)Cc2ccco2)cc1C (stereo not drawn)	JMJD2A Tudor inh inconclusive, G9a inh inconclusive
CN(C)c1ccc(N=C/C=C2/N(C)c3ccccc3C2(C)C)cc1	JMJD2A Tudor inh 40µM, G9a inh 7.1µM, HP1b binding inh inconclusive, BAZ2B inh 20µM
CCOC(=O)CN1C2=NCCN2c2ccccc21	none
Fc1cc(F)cc(-c2oncc2-c2nnnn2-c2ccccc2)c1	JMJD2A Tudor inh 79µM, PLK1 PBD block inconclusive
C=CCOc1ccc(C(=O)Nc2ccccc2C(=O)NCc2cccnc2)cc1	G9a inh 71µM
CCc1cc(=O)oc2c(CNCc3ccccc3F)c(O)c(Cl)cc12	JMJD2A Tudor inh inconclusive, G9a inh 50.1µM, PLK1 PBD block 29.9µM, BAZ2B inh inconclusive
O=C(O)C(Cc1ccccc1)N1C(=O)/C(=C/c2cccc3ccccc23)SC1=S (stereo not drawn)	G9a inh inconclusive, BAZ2B inh 56µM (no result: JMJD2A Tudor inh, HP1b binding inh, PLK1 PBD block, VDR inh)
CCN(CC)S(=O)(=O)c1ccc(NC2c3ccccc3C(=O)N2Cc2ccc3c(c2)OCO3)cc1 (stereo not drawn)	G9a inh 40µM
N#Cc1cc2c(nc1SCc1cccnc1)CCC2	none
COc1cccc(/C=C2\SC(=S)N(NC(=O)c3ccncc3)C2=O)c1	none
CC(=O)OCC(CCn1cnc2cnc(N)nc21)COC(C)=O	none (no result: JMJD2A Tudor inh, HP1b binding inh, PLK1 PBD block)
Cc1cc(C)c(C)c(C(=O)CSc2nnc(C)c(=O)[nH]2)c1C	G9a inh 50µM (no result: JMJD2A Tudor inh, HP1b binding inh, PLK1 PBD block, VDR inh)
Nn1cnnc1N/N=C/c1cc(Br)cc(Br)c1O	JMJD2A Tudor inh 89µM, BAZ2B inh 32µM
CCCN1C(=O)C2(c3ccccc31)c1c(oc3ccccc3c1=O)C(=O)N2CCO (stereo not drawn)	none (no result: PLK1 PBD block)
O=C(CSc1nnc(COc2ccccc2)n1Cc1ccco1)c1ccc(F)cc1	JMJD2A Tudor inh 79µM, G9a inh 28µM, BAZ2B inh inconclusive
Cc1cccc(C(=O)Nc2cccc(OCc3cc(=O)n4cc(C)sc4n3)c2)c1	none (no result: PLK1 PBD block)
COc1ccc(/C(O)=C2/C(=O)C(=O)N(Cc3cccnc3)C2c2ccco2)cc1OC (stereo not drawn)	JMJD2A Tudor inh 25µM
COC(=O)C(C)Sc1nc2c(c(=O)n(C)c(=O)n2C)n1CCC(C)C (stereo not drawn)	G9a inh 79µM
CCCN1CCC(N2CCN(c3cccc(C(F)(F)F)c3)CC2)CC1	G9a inh inconclusive
C=CCN(c1ccccc1)S(=O)(=O)c1cccc(C(=O)NC2CCN(Cc3ccccc3)CC2)c1	G9a inh 50µM
COc1ccc(NC(=S)NCCN2CCC(C)CC2)cc1Cl	G9a inh 11.2µM, PLK1 PBD block 10.6µM, VDR inh inconclusive
